{"source": "PubChem BioAssay (NCI)", "note": "The panel holds about 83,000 compounds, 20% with a hit somewhere; the sample as a whole holds those more often.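 Cell lines were cultured in 96-well plates, exposed to a single compound concentration, and assessed for percent growth 48 hours later.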 A number with no mark means an inactive call. The source made the active and inactive calls. How the source made its calls: active means growth percent below 10; inactive means the rest."}
{"system": "HL-60(TB) leukemia", "assay": "NCI-60 one-dose screen, 48 h (100 = growth as untreated, 0 = no growth, -100 = all killed)", "details": "10 µM unless noted"}
{"smiles": "CCCSc1nc(NCCc2c[nH]c3ccccc23)c(C#N)c(-c2ccc(F)cc2)n1", "growth": "54.2%"}
{"smiles": "Cc1ccc(-c2nc(C#N)c(S(=O)(=O)N3CCN(S(=O)(=O)c4ccccc4)CC3)o2)cc1", "growth": "-44.9% (active)"}
{"smiles": "COc1ccc(NC(=O)CSc2nnc(-c3ccc(-c4nc5ccc(Cl)cc5[nH]4)cc3)o2)cc1", "growth": "61.5%"}
{"smiles": "CC1=C2C(=C[C@@](C)(COCOCCCl)[C@@H]2O)C(=O)[C@](C)(O)C12CC2", "growth": "-31.8% (active)"}
{"smiles": "CN1C(=O)N(C)C2SC(N/N=C/c3ccccc3)=NC21", "note": "(centres undefined)", "growth": "8.73% (active)"}
{"smiles": "CCCCCCCCc1ccc(C(=O)Nc2cccc(P(=O)(O)O)c2)cc1", "growth": "101%"}
{"smiles": "O=C(c1ccc(O)cc1)C1[C@H](c2ccc(Cl)cc2)[C@@H](c2ccccc2)NC12C(=O)Nc1ccccc12", "note": "(some centres undefined)", "growth": "-33.3% (active)"}
{"smiles": "COc1ccc(C(=O)/C=C/c2ccc(Oc3nc(Nc4ccc(F)cc4)nc(N(C)C)n3)c(OC)c2)cc1", "growth": "48.1%"}
{"smiles": "COc1ccc(C(=O)/C=C/c2ccc(OCc3ccccc3)c(OC)c2)cc1OC", "growth": "5.55% (active)"}
{"smiles": "C=C1CCC2C3(C)COC(c4ccccc4)OC3CCC2(C)C1CC(NCc1ccccc1)C1=CCOC1=O", "note": "(centres undefined)", "growth": "43.6%"}
{"smiles": "CN1C(=O)C(O)(CC(=O)c2cc3ccccc3oc2=O)c2ccccc21", "note": "(centres undefined)", "growth": "84.4%"}
{"smiles": "CC1=C2C(=C[C@@](C)(CO)[C@@H]2O)/C(=N\\N)[C@](C)(O)C12CC2", "growth": "-22.1% (active)"}
{"smiles": "Cc1ccccc1[C@H]1C(C(=O)c2ccc(Cl)cc2)C2(N[C@@H]1c1ccccc1)C(=O)Nc1ccc(Cl)cc12", "note": "(some centres undefined)", "growth": "-32.2% (active)"}
{"smiles": "COc1ccc(N=Nc2c(N)nn3c(-c4ccc(F)cc4)ccnc23)cc1", "growth": "95.3%"}
{"smiles": "CC1(C)CC[C@]2(C(=O)O)CC[C@]3(C)C(=CCC4[C@@]5(C)C[C@@H](O)[C@@H]6OC(c7ccccc7F)OC[C@@]6(C)C5CC[C@]43C)C2C1", "note": "(some centres undefined)", "growth": "2.91% (active)"}
{"smiles": "O=C(c1ccc(O)cc1)C1[C@H](c2ccccc2Br)[C@@H](c2ccccc2)NC12C(=O)Nc1ccc(Br)cc12", "note": "(some centres undefined)", "growth": "33.6%"}
{"smiles": "Cc1ccc([C@H]2C(C(=O)c3ccc(Cl)cc3)C3(N[C@@H]2c2ccccc2)C(=O)Nc2ccc(Br)cc23)cc1", "note": "(some centres undefined)", "growth": "35.1%"}
{"smiles": "O=C(c1ccc(OCCN2CCOCC2)cc1)C1[C@H](c2ccc(Cl)cc2)[C@@H](c2ccccc2)NC12C(=O)Nc1ccc(Cl)cc12", "note": "(some centres undefined)", "growth": "-12.7% (active)"}
{"smiles": "Cc1ccccc1NC(=O)c1cccc(NC(=O)CCl)c1", "growth": "19%"}
{"smiles": "O=C(c1ccc(O)cc1)C1[C@H](c2ccc(Br)cc2)[C@@H](c2ccccc2)NC12C(=O)Nc1ccc(Br)cc12", "note": "(some centres undefined)", "growth": "12.5%"}
{"smiles": "O=C(CSc1nc2ccccc2c(=O)[nH]1)Nc1ccccc1C(=O)O", "growth": "103%"}
{"smiles": "NNc1ncnc2sc3c(c12)CCN(Cc1ccccc1)C3", "growth": "18.8%"}
{"smiles": "COc1ccc(-c2ccnc(SCc3cc4cc(OC)ccc4[nH]c3=O)n2)cc1", "growth": "-8.43% (active)"}
{"smiles": "O=C(NNC(=S)NCCc1ccccc1)c1ccc(OCc2nc3ccc(Cl)cc3[nH]2)cc1", "growth": "88.9%"}
{"smiles": "COc1cc(/C=C/C(=O)c2ccccc2)ccc1Oc1nc(Nc2ccc(F)cc2)nc(N(C)C)n1", "growth": "20.5%"}
{"smiles": "Cc1ccc(NC(=O)[C@]23CCC(C)(C)CC2C2=CCC4[C@@]5(C)C[C@@H](O)[C@H](O)[C@@](C)(CO)C5CC[C@@]4(C)[C@]2(C)CC3)cc1", "note": "(some centres undefined)", "growth": "-15.4% (active)"}
{"smiles": "N#Cc1c(-c2cccc(O)c2O)cc(-c2ccc3ccccc3c2)[nH]c1=O", "growth": "56.6%"}
{"smiles": "O=C(Nc1cccc(C(F)(F)F)c1)c1cncc(C#Cc2cnc3cccnn23)c1", "growth": "29.9%"}
{"smiles": "N#Cc1c(-c2ccc(F)cc2)nc(SCc2ccc([N+](=O)[O-])cc2)nc1N1CCOCC1", "growth": "82.7%"}
{"smiles": "Clc1ccc(CNc2nc(SCCN3CCOCC3)nc3c2cnn3CC(Cl)c2ccc(Br)cc2)cc1", "note": "(centres undefined)", "growth": "-9.78% (active)"}
{"smiles": "O=C(NN1C(=O)/C(=C/C=C/c2ccc([N+](=O)[O-])o2)SC1=S)c1ccncc1", "growth": "-30.4% (active)"}
{"smiles": "Nc1nc(Nc2ccccc2)nn1Cc1c(Cl)cccc1Cl", "growth": "30%"}
{"smiles": "C=C1CCC2C3(C)COC(c4c(F)cccc4F)OC3CCC2(C)C1C/C=C1/C(=O)OCC1O", "note": "(centres undefined)", "growth": "6.75% (active)"}
{"smiles": "C#CCOc1cc(N(CC)CC)ccc1C(C(=O)NC(C)(C)C)N(C(=O)C1CCc2cc(F)ccc2O1)c1ccc(F)cc1F", "note": "(centres undefined)", "growth": "6.7% (active)"}
